Inconclusive results are not listed. The source made the active and inactive calls. Calls follow the shape of the dose curve; as a rule, active = well fitted curve in the direction sought with a large enough effect; inconclusive = small, poorly fitted or top-dose-only effect, or another doubt; inactive = no such curve, though single readings can be large; an effect the other way counts as inactive or inconclusive.
What was measured:
[1] = target: Rap guanine nucleotide exchange factor 3 (Homo sapiens) (UniProt O95398); assay: Confirmatory qHTS for agonist of cAMP-regulated guanine nucleotide exchange factor 3 (EPAC1) (AID 1645881);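 also: EPAC1 catalysed release of BODIPY-GDP from Rap1B seen as fluorescence loss; 100% = effect of cAMP agonist control; nearly all actives have a fitted effect of over 75% in size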
Chain of Rap guanine nucleotide exchange factor 3 (Homo sapiens) (O95398 whole entry, looked up): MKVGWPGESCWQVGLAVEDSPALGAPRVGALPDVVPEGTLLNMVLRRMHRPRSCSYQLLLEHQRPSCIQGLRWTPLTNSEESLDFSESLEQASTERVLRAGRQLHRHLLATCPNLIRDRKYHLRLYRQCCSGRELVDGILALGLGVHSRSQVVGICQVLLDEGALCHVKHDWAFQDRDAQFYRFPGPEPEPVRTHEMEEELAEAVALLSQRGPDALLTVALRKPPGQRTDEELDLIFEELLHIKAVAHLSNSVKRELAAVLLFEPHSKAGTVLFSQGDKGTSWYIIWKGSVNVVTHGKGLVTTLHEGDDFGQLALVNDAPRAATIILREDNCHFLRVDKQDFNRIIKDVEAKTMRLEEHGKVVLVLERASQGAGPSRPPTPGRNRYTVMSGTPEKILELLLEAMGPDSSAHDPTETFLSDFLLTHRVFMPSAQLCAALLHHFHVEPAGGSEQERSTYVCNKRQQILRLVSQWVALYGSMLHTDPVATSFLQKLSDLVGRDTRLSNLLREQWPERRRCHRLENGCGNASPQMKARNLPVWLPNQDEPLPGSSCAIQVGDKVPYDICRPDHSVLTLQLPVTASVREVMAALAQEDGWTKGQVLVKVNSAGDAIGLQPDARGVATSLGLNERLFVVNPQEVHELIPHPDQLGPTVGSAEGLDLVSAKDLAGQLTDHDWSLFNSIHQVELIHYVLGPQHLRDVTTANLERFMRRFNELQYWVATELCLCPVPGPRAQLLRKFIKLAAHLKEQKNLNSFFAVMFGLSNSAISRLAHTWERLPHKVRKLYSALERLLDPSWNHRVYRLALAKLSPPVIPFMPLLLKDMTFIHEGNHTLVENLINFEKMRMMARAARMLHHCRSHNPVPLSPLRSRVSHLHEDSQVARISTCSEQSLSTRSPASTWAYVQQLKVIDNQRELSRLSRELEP

[2] = target: Rap guanine nucleotide exchange factor 4 (Homo sapiens) (UniProt Q8WZA2); assay: Confirmatory qHTS for agonist of cAMP-regulated guanine nucleotide exchange factor 4 (EPAC2) (AID 1645884);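 also: nucleotide exchange releases bodipy-GDP from Rap1 and this lowers its fluorescence; % is scaled to controls: 0 for no effect and ±100 for the full control effect; nearly all actives have a fitted effect of over 65% in size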
Chain of Rap guanine nucleotide exchange factor 4 (Homo sapiens) (Q8WZA2 whole entry, looked up): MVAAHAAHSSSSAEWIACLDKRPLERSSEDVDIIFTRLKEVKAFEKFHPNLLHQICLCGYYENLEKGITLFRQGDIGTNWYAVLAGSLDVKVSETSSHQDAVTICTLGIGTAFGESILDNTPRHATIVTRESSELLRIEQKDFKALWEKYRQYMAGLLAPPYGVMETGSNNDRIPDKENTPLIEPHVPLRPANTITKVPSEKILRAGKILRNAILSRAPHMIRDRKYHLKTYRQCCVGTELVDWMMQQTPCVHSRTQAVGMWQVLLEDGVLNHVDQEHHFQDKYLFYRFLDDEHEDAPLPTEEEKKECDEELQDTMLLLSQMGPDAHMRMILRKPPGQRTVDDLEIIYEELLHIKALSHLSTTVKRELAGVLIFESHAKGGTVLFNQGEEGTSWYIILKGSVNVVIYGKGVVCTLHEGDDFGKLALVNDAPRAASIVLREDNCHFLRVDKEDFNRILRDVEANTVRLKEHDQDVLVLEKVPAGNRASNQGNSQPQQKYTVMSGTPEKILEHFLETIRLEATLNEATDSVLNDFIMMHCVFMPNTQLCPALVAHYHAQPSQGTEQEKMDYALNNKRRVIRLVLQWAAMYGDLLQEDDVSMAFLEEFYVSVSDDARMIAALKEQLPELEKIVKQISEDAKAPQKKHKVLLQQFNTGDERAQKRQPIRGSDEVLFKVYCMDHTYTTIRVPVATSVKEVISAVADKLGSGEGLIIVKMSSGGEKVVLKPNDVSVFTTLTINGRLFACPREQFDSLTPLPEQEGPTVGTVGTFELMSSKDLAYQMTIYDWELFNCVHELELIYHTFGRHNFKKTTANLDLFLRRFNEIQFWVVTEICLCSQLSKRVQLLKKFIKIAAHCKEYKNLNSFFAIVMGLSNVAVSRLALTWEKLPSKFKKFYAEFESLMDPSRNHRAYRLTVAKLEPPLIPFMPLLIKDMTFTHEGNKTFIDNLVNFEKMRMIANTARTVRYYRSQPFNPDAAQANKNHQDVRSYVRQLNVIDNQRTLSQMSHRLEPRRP

[3] = target: Rap guanine nucleotide exchange factor 3 (Homo sapiens) (UniProt O95398); assay: Counterscreen qHTS for antagonist of cAMP-regulated guanine nucleotide exchange factor 3 (EPAC1) (AID 1645888);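 also: fluorescence loss as bound BODIPY-GDP is released from Rap1B; % of control where 0% means no effect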
How it was run: (§1)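 Rap1B–BODIPY-GDP (250 nM) with 50 uM GDP; compounds pin-transferred to 9.74 nM–152 uM final (activator) or from 7.32 nM upwards (inhibitor). Fluorescence Ex/Em 480/540 nm read at 5 and 30 min, then after adding cAMP or buffer, at room temperature.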

[4] = target: Rap guanine nucleotide exchange factor 3 (Homo sapiens) (UniProt O95398); assay: Counterscreen qHTS for agonist of cAMP-regulated guanine nucleotide exchange factor 3 (EPAC1) (AID 1645889); also: % of control where 0% means no effect; nearly all actives have a fitted effect of over 40% in size
How it was run: as §1

CC1=NN(c2nc(-c3ccccc3)cs2)C(=O)C1
inactive: Potency [1] | Potency [2] | Potency [3] | Potency [4]

CCCCC[C@H](C)N1C[C@H](COCc2ccccc2)Oc2cc(N3CCC[C@H]3C(N)=O)ccc2S1(=O)=O
inactive: Potency [1] | Potency [2] | Potency [3] | Potency [4]

COc1cccc(C(=O)Oc2ccc(/C=N/Nc3ccc(C(=O)O)cc3)cc2OC)c1
inactive: Potency [1] | Potency [2] | Potency [3] | Potency [4]

O=S(=O)(Nc1ccccc1-c1ccccc1)c1ccccc1
inactive: Potency [1] | Potency [2] | Potency [3] | Potency [4]

CCC(C)(C)c1ccc(Oc2ccc(N)cc2)cc1
inactive: Potency [1] | Potency [2] | Potency [3] | Potency [4]

CCOC(=O)C1=C(N)Oc2ccc3ccccc3c2C1c1ccc(O)cc1 (stereo not given)
inactive: Potency [1] | Potency [2] | Potency [3] | Potency [4]

CCOC(=O)Cn1nc(C)c(NC(=O)COc2ccccc2[N+](=O)[O-])c1C
inactive: Potency [1] | activation [2] 1.83% [at 17.1 µM, percent relative to cAMP agonist control] | activity change, negative = inhibition [3] -12.5% [at 30.8 µM] | activation [4] 2.17% [at 30.8 µM]

COc1cccc(N2CCN(CC(=O)NC(=O)NCc3ccco3)CC2)c1
inactive: Potency [1] | Potency [2] | Potency [3] | Potency [4]

O=C(Nc1nc2ccccc2c(=O)s1)c1ccc(F)cc1Cl
inactive: Potency [1] | Potency [2] | Potency [3] | Potency [4]

C=C1CC2C(=O)N(Cc3cc(OC)ccc3OC)C(C(=O)OCC)(C(=O)OCC)C1N2C(=O)OC(C)(C)C (stereo not given)
inactive: Potency [1] | Potency [2] | Potency [3] | Potency [4]

Cc1ccc2c(CC(=O)OCc3cc(=O)n4c(n3)sc3ccccc34)coc2c1
inactive: Potency [1] | Potency [2] | Potency [3] | Potency [4]

Cc1ccc2nc(-c3cccc(Br)c3)c(Cc3ccccn3)n2c1
inactive: Potency [1] | Potency [2] | Potency [3] | Potency [4]

COc1ccccc1N1C(=O)C2C(C(=O)c3ccccc3)=NN(c3ccc(Br)cc3)C2C1=O (stereo not given)
inactive: Potency [1] | Potency [2] | Potency [3] | Potency [4]

CCOc1ccc(NC(=NCc2ccc3c(c2)OCO3)SC2CC(=O)N(c3ccc(C(=O)O)cc3)C2=O)cc1 (stereo not given)
inactive: Potency [1] | Potency [2] | Potency [3] | Potency [4]

Cc1ccc(C(=O)NNC(=O)c2ccccc2O)cc1S(=O)(=O)N1CCCCC1
inactive: Potency [1] | Potency [2] | Potency [3] | Potency [4]

CC(C)OP(=O)(OC(C)C)C1(NS(=O)(=O)c2ccc(Cl)cc2)C=C(Cl)C(=O)C(Cl)=C1
inactive: Potency [1] | activation [2] -0.932% [at 17.1 µM, percent relative to cAMP agonist control] | activity change, negative = inhibition [3] -5.74% [at 30.8 µM] | activation [4] 22.3% [at 30.8 µM]

Cc1ccc2c(c1)C(=O)CC(c1ccccc1)S2 (stereo not given)
inactive: Potency [1] | activation [2] -3.98% [at 17.1 µM, percent relative to cAMP agonist control] | activity change, negative = inhibition [3] -21.7% [at 30.8 µM] | activation [4] 6.35% [at 30.8 µM]

O=[N+]([O-])c1ccc2nc(NS(=O)(=O)c3ccc(F)cc3)sc2c1
inactive: Potency [1] | Potency [2] | Potency [3] | Potency [4]

O=C(Nc1ccccc1C(=O)Nc1nnc(C(F)(F)F)s1)c1ccccc1Cl
inactive: Potency [1] | Potency [2] | Potency [3] | Potency [4]

CCCCc1ccc(NC(=O)CN2C(=O)C3CCCCC3C2=O)cc1 (stereo not given)
inactive: Potency [1] | Potency [2] | Potency [3] | Potency [4]

COc1cc(/C=C2\SC(=S)N(NC(=O)c3ccc(O)c(OC)c3)C2=O)ccc1O
inactive: Potency [1] | Potency [2] | Potency [3] | Potency [4]

COc1cnc(N(C)C)nc1Sc1cccc(Cl)c1
inactive: Potency [1] | activation [2] 2.02% [at 17.1 µM, percent relative to cAMP agonist control] | activity change, negative = inhibition [3] -24.7% [at 30.8 µM] | activation [4] -4.79% [at 30.8 µM]

O=S(=O)(Nc1nccs1)c1ccc(Nc2nnc(-c3ccccc3)c3ccccc23)cc1
inactive: Potency [1] | activation [2] 2.79% [at 17.1 µM, percent relative to cAMP agonist control] | activity change, negative = inhibition [3] 3.85% [at 30.8 µM] | activation [4] 17.5% [at 30.8 µM]

N=C1S/C(=C\c2ccco2)C(=O)N1c1ccc2c(c1)OCO2
inactive: Potency [1] | Potency [2] | Potency [3] | Potency [4]

COc1ccc(/C=N/NC(=O)c2ccccc2O)cc1Cn1nnc2ccccc21
inactive: Potency [1] | Potency [2] | Potency [3] | Potency [4]

C=C1SC(Nc2c(C)cccc2C)=NC12CCCCC2
inactive: Potency [1] | Potency [2] | Potency [3] | Potency [4]

O=C1[C@H](Cc2ccccc2)NCC=CC[C@@H](c2ccc(Cl)cc2)N1Cc1ccc(Cl)cc1
inactive: Potency [1] | Potency [2] | Potency [3] | Potency [4]

CCCCn1c(=O)[nH]c(=O)c2c1nc(-c1ccccc1F)n2Cc1ccccc1OC
inactive: Potency [1] | Potency [2] | Potency [3] | Potency [4]

Cc1ccc(C2CC(c3cccs3)=NN2C(=O)CSc2nc(=O)n3cc(C)ccc3n2)cc1 (stereo not given)
inactive: Potency [1] | Potency [2] | Potency [3] | Potency [4]

COc1cc2c(c(OC)c1OC)C(c1ccccc1C)CC(=O)O2 (stereo not given)
inactive: Potency [1] | Potency [2] | Potency [3] | Potency [4]

Cc1ccc(C)c(Cn2nc(-c3ccccc3)ccc2=O)c1
inactive: Potency [1] | activation [2] -4.57% [at 17.1 µM, percent relative to cAMP agonist control] | activity change, negative = inhibition [3] 14.9% [at 30.8 µM] | activation [4] 3.62% [at 30.8 µM]

Cc1ccc(C(C)C)c(OCc2ccc(C(=O)N/N=C/c3ccc(O)c(O)c3)cc2)c1
inactive: Potency [1] | Potency [2] | Potency [3] | Potency [4]

CCCN(CCC)Cc1cc(=O)oc2cc(OC)ccc12
inactive: Potency [1] | Potency [2] | Potency [3] | Potency [4]

CC1(c2ccccc2)CC(C)(C)N2C(=O)C(=O)c3cccc1c32 (stereo not given)
inactive: Potency [1] | activation [2] -2.11% [at 17.1 µM, percent relative to cAMP agonist control] | activity change, negative = inhibition [3] -4.27% [at 30.8 µM] | activation [4] 21.7% [at 30.8 µM]

CCOC(=O)c1c(NC(=O)c2ccc(S(=O)(=O)N(C)CC3CCCO3)cc2)sc2c1CCN(C)C2 (stereo not given)
inactive: Potency [1] | Potency [2] | Potency [3] | Potency [4]

Cc1ccc(O)c(CNc2ccc(S(=O)(=O)Nc3nccs3)cc2)c1
inactive: Potency [1] | activation [2] -10.4% [at 17.1 µM, percent relative to cAMP agonist control] | activity change, negative = inhibition [3] 1.37% [at 30.8 µM] | activation [4] 19.2% [at 30.8 µM]

CCc1c(C2(O)CCCCC2)[nH]c2c(C(=O)OC)cc(Cl)cc12
inactive: Potency [1] | Potency [2] | Potency [3] | Potency [4]

Cc1noc(C)c1COc1ccccc1C(=O)N(C)Cc1ccc(C(C)(C)C)cc1
inactive: Potency [1] | Potency [2] | Potency [3] | Potency [4]

Oc1ccc(-c2cn3c(n2)SCC3)cc1O
inactive: Potency [1] | Potency [2] | Potency [3] | Potency [4]

CCOc1cnc(-c2c(-c3ccccc3Cl)noc2C)o1
inactive: Potency [1] | Potency [2] | Potency [3] | Potency [4]

COc1ccc(NC(=O)c2cccnc2NCCc2ccccc2)cc1
inactive: Potency [1] | Potency [2] | Potency [3] | Potency [4]

O=C(O)c1cc(N/N=C/C=C/c2ccccc2)ccc1Cl
inactive: Potency [1] | Potency [2] | Potency [3] | Potency [4]

O=C(CC1C[C@H](C(=O)N2CCCCC2)[C@@]2(CCc3ccccc3)c3[nH]c4ccccc4c3CCN2C1=O)NCCCn1ccnc1 (stereo not given in full)
inactive: Potency [1] | Potency [2] | Potency [3] | Potency [4]

CCCCCOC(=O)C1=C(C)Nc2nnnn2C1c1ccccc1Cl (stereo not given)
inactive: Potency [1] | activation [2] 12.2% [at 17.1 µM, percent relative to cAMP agonist control] | activity change, negative = inhibition [3] -14.1% [at 30.8 µM] | activation [4] 21.2% [at 30.8 µM]

O=C(NCCc1ccccc1)c1cccc(NC(=O)c2ccccc2)c1
inactive: Potency [1] | Potency [2] | Potency [3] | Potency [4]

O=c1oc2ccccc2n1Cc1ccccc1Cl
inactive: Potency [1] | Potency [2] | Potency [3] | Potency [4]

O=C1c2ccccc2C(c2nnnn2Cc2ccccc2)N1CCc1c[nH]c2ccccc12 (stereo not given)
inactive: Potency [1] | Potency [2] | Potency [3] | Potency [4]

CC(C)=CCC[C@H](C)C[C@@H]1Cc2[nH][nH]c(=O)c2[C@H](c2ccc(F)cc2)O1
inactive: Potency [1] | Potency [2] | Potency [3] | Potency [4]

CC(=O)C1=C(O)C2(C)c3c(O)c(C)c(O)c(C(C)=O)c3OC2CC1=O (stereo not given)
inactive: Potency [1] | activation [2] -4.59% [at 17.1 µM, percent relative to cAMP agonist control] | activity change, negative = inhibition [3] -6.21% [at 30.8 µM] | activation [4] -4.12% [at 30.8 µM]

O=C1CC(=O)Nc2cc(S(=O)(=O)Nc3ccc(Cl)c(C(F)(F)F)c3)ccc2N1
inactive: Potency [1] | Potency [2] | Potency [3] | Potency [4]

COc1cccc(/C=C2/NC(=O)N(CC(=O)Nc3ccc(C)cc3)C2=O)c1OCc1cccc(C(=O)O)c1
inactive: Potency [1] | Potency [2] | Potency [3] | Potency [4]

Fc1ccc2c(-c3cccc(C(F)(F)F)c3)c(-c3ccccc3)ncc2c1
inactive: Potency [1] | Potency [2] | Potency [3] | Potency [4]

COc1ccccc1/C=C/C=c1\sc2nc(=O)c(Cc3ccccc3)nn2c1=O
inactive: Potency [1] | Potency [2] | Potency [3] | Potency [4]

CCc1nc2c(OCc3ccc(C(=O)OC)cc3)cccn2c1N(C)C(=O)c1ccc(OC)cc1
inactive: Potency [1] | activation [2] -6.93% [at 17.1 µM, percent relative to cAMP agonist control] | activity change, negative = inhibition [3] 5.67% [at 30.8 µM] | activation [4] 20% [at 30.8 µM]

O=C(Nc1ccncc1)c1cc2ccccc2cc1O
inactive: Potency [1] | Potency [2] | Potency [3] | Potency [4]

Cc1cc(C)c2c(CN3CCC(C)CC3)cc(=O)oc2c1
inactive: Potency [1] | activation [2] -1.95% [at 17.1 µM, percent relative to cAMP agonist control] | activity change, negative = inhibition [3] 10.9% [at 30.8 µM] | activation [4] 22% [at 30.8 µM]

CNc1nc(C)cc(C)c1S(=O)(=O)c1ccc(C)cc1
inactive: Potency [1] | activation [2] 6.77% [at 17.1 µM, percent relative to cAMP agonist control] | activity change, negative = inhibition [3] -11.2% [at 30.8 µM] | activation [4] 14.5% [at 30.8 µM]

COc1cc(C(=O)c2ccccc2)c([N+](=O)[O-])cc1OC
inactive: Potency [1] | Potency [2] | Potency [3] | Potency [4]

COc1ccc(/C=C/C(=O)c2ccccc2)c(OC)c1
inactive: Potency [1] | activation [2] 0.603% [at 17.1 µM, percent relative to cAMP agonist control] | activity change, negative = inhibition [3] -16.1% [at 30.8 µM] | activation [4] -1.52% [at 30.8 µM]

Fc1ccc2cnc(-c3ccccc3)c(-c3ccc(C(F)(F)F)cc3)c2c1
inactive: Potency [1] | Potency [2] | Potency [3] | Potency [4]

Reference: PubChem BioAssay (NCATS)
